Screening data: PubChem BioAssay, several laboratories
GDH-TPI counter = GDH-TPI coupling enzyme inhibitors, primary screen, artefact control for M. tuberculosis FBA inhibitor project, biochemical, absorbance, full deck; inhibition, % at 4.8 µM; AID 588335, 2011; 360,000 compounds, 1.2% hits; GDH-TPI coupled enzyme counterscreen, NADH absorbance
CCHFV vOTU inh = CCHFV vOTU protease inhibitors, primary screen, biochemical, Pep-AMC substrate, fluorescence; inhibition, % at 11.5 µM; 370,000 compounds, 0.55% hits; AID 651958, 2012
RecA intein inh = Mtb RecA intein splicing inhibitors, primary screen, biochemical, fluorescence, HTS. inhibition, % (test concentration not listed). Protein RecA (Mycobacterium tuberculosis (strain ATCC 25618 / H37Rv)), P9WHJ3. cell-free RecA intein splicing. 290,000 compounds, 0.75% hits. AID 2221, 2009; in the data active means inhibition above about 30%
Mtb betalactam = beta-lactam sensitization of Mtb H37Rv, H37Rv | AID 434955, 2010 | inhibition, % at 25 µM | 330,000 compounds, 0.27% hits | M. tuberculosis H37Rv growth with meropenem, percent inhibition; call rule not given here;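 further: growth measured after seven days incubation then overnight dye step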
Mtb FBA inh = Mtb FBA enzyme inhibitors, primary screen, biochemical, fluorescence, strain H37Rv. purified M. tuberculosis FBA, fluorescence read-out. inhibition, % at 1 µM. 360,000 compounds, 2.3% hits. AID 588726, 2011; in the data active means inhibition above about 27%
Hits are given with their value; i = inactive; ? = inconclusive; nt = no result shown; + = active, no number. Hits are enriched below; roughly 4.2% of the tested compounds scored in any of these assays. Unless noted, no stated cut-off is given here; in the data, active means inhibition above about 30%; inactive means the rest.

SMILES | GDH-TPI counter | CCHFV vOTU inh | RecA intein inh | Mtb betalactam | Mtb FBA inh
Cc1onc(-c2ccccc2)c1C(=O)NNC(=S)NC(=O)/C=C/c1cccs1 | 63 | i | i | i | i
Oc1ccc(/C=N/Nc2cc(N3CCCC3)nc(N3CCCC3)n2)cc1 | i | i | i | i | i
CCc1ccc(N2C(=O)C[C@@](C#N)(C(=O)OC)[C@H]2c2ccccc2)cc1 | nt | i | nt | nt | nt
C[C@H]1CN(c2ccc(N3CCN(C(=O)OC(C)(C)C)C[C@@H]3C)cc2C#N)CCN1Cc1ccccc1 | nt | i | nt | nt | nt
O=C(NC1CCCCC1)N(Cc1cc2cc3c(cc2[nH]c1=O)OCCO3)C1CCCCC1 | 34.5 | i | nt | i | i
CC(C)n1c(=N)c(C(=O)NCCc2ccccc2)cc2c(=O)n3ccccc3nc21 | i | i | i | i | +
Nc1ccc(Oc2ccc([N+](=O)[O-])cc2[N+](=O)[O-])cc1 | 33 | i | i | i | i
COc1ccc(-c2nc(CS(=O)CC(=O)NCCN3CCCCC3C)c(C)o2)cc1OC (stereo not given) | i | i | i | i | i
COC(=O)C1C2c3ccccc3OC1(C)N=c1s/c(=C/c3cnn(C)c3C)c(=O)n12 (stereo not given) | i | i | i | i | i
COc1cc(/C=C/c2cc[n+](C)cc2)ccc1OCC(=O)Nc1ccc(Cl)c(Cl)c1 | i | i | 40.4 | i | i
COc1ccc(C(CCN(Cc2ccc(OC)c(OC)c2)C(C)=O)c2ccccc2)cc1 (stereo not given) | i | i | i | i | i
Cc1ccc(C(=O)n2ccc3ccc(-c4ccc5ccn(Cc6ccc(C#N)cc6)c5c4)cc32)cc1 | nt | i | nt | nt | nt
O=C(Nc1ccccc1)c1ccccc1Oc1ccc(C(F)(F)F)cc1[N+](=O)[O-] | i | i | i | ? | i
O=C(NCC1CCCO1)c1cc2ccccc2[nH]1 (stereo not given) | i | i | i | i | i
COc1ccccc1/C=N/NC1=NCCCCC1 | i | i | i | i | i
O=C(CNC(=O)c1ccccc1)N/N=C/c1cccs1 | i | i | i | i | i
Cc1c(C)c2c(OCC(=O)N[C@@H](CC(C)C)C(=O)O)cc3c(c2oc1=O)CCC(C)(C)O3 | i | i | i | i | +
COc1ccccc1-c1nc(C#N)c(NCc2ccc(F)cc2)o1 | i | i | i | i | 113
COc1ccc(CNC(=O)[C@@H](Cc2ccccc2)NC(=O)[C@H]2O[C@@H](n3cnc4c(=O)[nH]c(N)nc43)[C@H](O)[C@@H]2O)cc1 | nt | i | nt | nt | nt
Nc1ccc(C(=O)N/N=C/c2cn(Cc3ccccc3)c3ccccc23)cc1 | 37 | i | i | i | i
CCCc1c(C)c2c(C)[nH]nc2oc1=O | i | i | 41 | i | i
CC(/C=C/c1ccco1)=N\NC(=O)c1cccc(Cl)c1 | 32 | i | i | i | i
O=C(N[C@@H](Cc1cccnc1)C(=O)N1CCC[C@H]1C(=O)NC1CCCC1)c1ccc(Cl)c(Cl)c1 | nt | i | nt | nt | nt
CCCCN(C)C(=O)CN1C(=O)C2CCCCN2C(=O)c2ccccc21 (stereo not given) | nt | i | nt | nt | nt
O=C(Nc1cccc(-c2cn3cccnc3n2)c1)c1ccco1 | i | nt | i | i | +
SMILES | GDH-TPI counter | CCHFV vOTU inh | RecA intein inh | Mtb betalactam | Mtb FBA inh
CN1/C(=C\C(=O)COC(=O)CN2C(=O)C3CC=CCC3C2=O)C(C)(C)c2ccccc21 (stereo not given) | 36.8 | i | i | i | i
COc1cc(/C=N/NC(=O)c2cc(-c3ccccc3Cl)nc3ccccc23)cc(OC)c1O | 38.5 | i | i | i | i
Cc1ccc(-n2c(SC/C=C/c3ccccc3)nnc2-c2cccs2)cc1 | nt | i | nt | nt | nt
COc1cc2cc(CN(CCCO)S(=O)(=O)c3ccccc3Cl)c(=O)[nH]c2cc1OC | i | nt | i | i | i
CCOc1cc2c(cc1/C=C/C(=O)O)OC(C)C2 (stereo not given) | i | i | i | i | 147.5
C=CCn1c(COc2ccccc2)nnc1SCC(=O)N/N=C/c1ccc(C)cc1 | i | i | i | i | i
O=C(N/N=C/c1ccco1)c1cccc(NC(=O)c2ccccc2Cl)c1 | 31.6 | i | nt | i | i
COc1ccc2c(c1)CN1C(=O)N(Cc3ccccc3)S(=O)(=O)CC21 (stereo not given) | nt | i | nt | nt | nt
COc1ccc(/C=N/NC(=O)c2cc(C)oc2C)cc1OCc1ccccc1 | 32 | i | nt | i | i
O=C(O)c1ccc2c(c1)[C@@H]1C=CC[C@@H]1[C@H](c1ccccn1)N2 | i | 54 | i | i | i
C=C(C)Cn1c2ccc(NC(=O)NCCc3cccs3)cc2c(=O)n1C | i | i | nt | nt | 181.9
Cc1cccc(N/N=C2/COC(C)(C)CC2=O)c1 | i | i | i | i | i
COCc1[nH]nc2c1C(c1ccccc1F)C(C#N)=C(N)O2 (stereo not given) | i | i | 35.0 | i | i
N#CCCN(C(=O)COC(=O)CCc1ccccc1)c1ccccc1 | i | i | i | i | i
COc1cccc2c1cc1c(=O)n(CC(=O)NC3CCCCC3)nc(C)n12 | i | nt | i | i | i
CCOC(=O)c1sc(=S)n(C)c1NC(=O)c1ccc(C(C)(C)C)cc1 | 41 | i | i | i | i
CN1c2ccsc2/C(=N/NC(=O)c2c(F)cccc2F)CS1(=O)=O | 34 | i | i | i | i
O=c1sc(/C=N/Nc2ccccc2)c(Cl)n1Cc1ccccc1 | 86.2 | i | i | i | i
N=C1/C(=C/c2ccco2)C(=O)N=C2SC(CC(=O)N3CCCC3)=NN12 | 30.8 | i | i | i | i
COc1ccc(-c2cc(=O)oc3c(C)c(OCC(=O)Nc4cccnc4)ccc23)cc1 | i | i | i | i | i
CCCS(=O)(=O)c1nnnn1-c1cccc(OC)c1 | i | nt | 90.6 | i | i
CN1c2ccccc2-c2nc3ccccc3n2C1c1cccs1 (stereo not given) | i | i | i | i | +
O=C(CSc1nnc(-c2ccccn2)n1-c1ccccc1)Nc1ccccc1-c1ccccc1 | nt | i | nt | nt | nt
CC1Oc2ccccc2C=C1/C=N/NC(=O)[C@@H](C)NC(=O)OC(C)(C)C (stereo not given in full) | 37.5 | i | i | i | i
O=C(CCc1c[nH]c2ccccc12)Nc1ccc(Nc2ccccc2)cc1 | nt | i | nt | nt | nt
SMILES | GDH-TPI counter | CCHFV vOTU inh | RecA intein inh | Mtb betalactam | Mtb FBA inh
Cc1ccc(CNC(=O)CCC(=O)Nc2nnc(C(C)C)s2)cc1 | i | i | i | i | i
COc1cc(C2C(C#N)=C(N)Oc3n[nH]c(C)c32)ccc1OC(=O)c1ccccc1 (stereo not given) | i | i | 38 | i | i
CCCc1cc(=O)oc2cc(OCC(=O)NCC3CCC(C(=O)O)CC3)ccc12 (stereo not given) | i | i | i | i | i
CCOC(=O)c1cnc2ccc(C)cc2c1Sc1ccc(F)cc1 | i | i | 67 | i | i
CCOc1ccc(C(C#N)N2CCOCC2)cc1OC (stereo not given) | i | i | i | i | i
COc1ccc(/C=C/C(=O)NNc2cc(=O)n(C)c(=O)n2C)cc1OC | 34 | i | i | i | i
C[C@H](O)[C@@H]1CN2CCc3c([nH]c4c(-c5ccccc5)cccc34)[C@@H]2C[C@@H]1N(C)CC1CCCCC1 | nt | i | nt | nt | nt
O=C(O)CCC(NC(=O)c1cncc(O)c1)C(=O)O (stereo not given) | i | i | i | i | i
C[C@H]1[C@@H]2C[C@@]3(O[C@H](c4ccc(C(F)(F)F)cc4)N=C3C[C@@H]1c1ccccc1)N(Cc1ccncc1)C2=O | nt | i | nt | nt | nt
N#CC(C#N)=CNc1cccnc1 | 43 | i | nt | i | i
